Holding throughout (assay): qHTS profiling for inhibitors of Plasmodium falciparum proliferation (AID 504749); also: nearly all actives have a fitted effect of over 60% in size
What all share (settings): P. falciparum in erythrocytes, SYBR Green DNA, 72 h; series mostly up to 28.7 µM

Assay [1] concerns JCK. In short, it runs like this: (§1)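 SYBR Green fluorescence of parasite DNA, read after lysis and overnight dark incubation, measured growth over 72 h in erythrocyte culture at 0.3% parasitemia and 2.5% hematocrit. Data normalised to DMSO and 0.29 uM artemisinin, with plate-drift correction.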
For assay [2], the system named is SC27B. Summed up:
as §1

The test system of assay [3] is PC26. Summed up:
as §1

Assay [4] deals with N140. In short, it runs like this:
as §1

Assay [5] concerns PAD. In short, it runs like this: as §1
The subject of assay [6] is PC15. Summed up:
as §1

The test system of assay [7] is PC49. In short, it runs like this: as §1
For assay [8], the system named is TAB109. Summed up: as §1
Assay [9] deals with P93_24. In short, it runs like this:
as §1

Assay [10] has as its system P94_40. Summed up: as §1

Results filed as inconclusive are left out. Calls of active or inactive are those of the source. Calls follow the shape of the dose curve; as a rule, active = well fitted inhibition curve with a large enough effect; inconclusive = small, poorly fitted or top-dose-only effect; inactive = flat fitted curve, though single readings scatter.
Potency is read from the fitted curve at half-maximal effect.

With `CN1CCC[C@@H]1Cc1c[nH]c2ccc(CCS(=O)(=O)c3ccccc3)cc12`, the Potency entry in assay [1] and in assay [2] was “inactive” throughout.
Regarding `Nc1ccc(S(=O)(=O)Nc2ccc(Cl)nn2)cc1`, the Potency in assay [1] is 0.891 µM (active). The Potency entry in assay [3] was “inactive”.
Regarding `NC1CCN(c2cccc(Cl)n2)CC1`, the Potency result in [1], in [4], in assay [5], in assay [6], in assay [3] and in assay [7] was “inactive” throughout. Moreover, the Potency entry in [2] and in assay [8] was “inactive” in each case.
For the compound `CSc1ccc2c(c1)N(CCC1CCCCN1C)c1ccccc1S2` (stereo not drawn), the Potency was 11.2 µM (active) in assay [9]; 7.08 µM (active) in assay [10]; 8.91 µM (active) in assay [5]; 10 µM (active) in assay [6]; 12.6 µM (active) in assay [2]; 8.91 µM (active) in assay [8].
Turning to `CSc1ccc2c(c1)C(N1CCN(C)CC1)Cc1ccccc1S2` (stereo not drawn), the Potency result in assay [1], in assay [6] and in assay [7] was “inactive” in each case. The Potency in [9] is 11.2 µM (active).
`C[C@]12C[C@H](O)[C@H]3[C@@H](CCC4=CC(=O)CC[C@@]43C)[C@@H]1CC[C@@H]2C(=O)CO`: the Potency entry in assay [6] and in assay [3] was “inactive” each time.
In the case of `CC(CN1c2ccccc2Sc2ccccc21)N(C)C` (stereo not drawn), the Potency result in assay [1], in assay [10], in assay [5], in [6], in assay [3] and in [7] was “inactive” throughout. Also, in assay [8], the Potency result is “inactive”. The Potency in assay [4] is 4.47 µM (active).
Take `CN(C)CCCN1c2ccccc2Sc2ccc(Cl)cc21`: the Potency in [5] is 10 µM (active); in [6] it was 10 µM (active); in [3] it was 6.75 µM (active); in [7] it was 7.08 µM (active).
On to `CCN(CC)CCNC(=O)c1c(C)[nH]c(/C=C2\C(=O)Nc3ccc(F)cc32)c1C`, for which the Potency in [4] was 8.91 µM (active); in [9], 6.31 µM (active); in assay [10], 7.94 µM (active); in assay [5], 5.01 µM (active); in assay [6] it was 8.91 µM (active); in [3], 5.36 µM (active). Moreover, the Potency in assay [2] was 12.6 µM (active); in assay [8], 8.91 µM (active).
As for `c1ccc(CN(CC2=NCCN2)c2ccccc2)cc1`, the Potency in [7] is 3.16 µM (active).
With `CN1CCN(C2Cc3ccccc3Sc3ccc(Cl)cc32)CC1` (stereo not drawn), the Potency entry in [1], in assay [4], in assay [10] and in assay [6] was “inactive” each time.
For `CN(C)CCN(Cc1ccccc1)c1ccccn1`, the Potency result in [1], in assay [10], in [5], in assay [6], in assay [7] and in [2] was “inactive” each time.
On to `OCCN1CCN(CCCN2c3ccccc3Sc3ccc(Cl)cc32)CC1`, for which the Potency in assay [4] was 3.55 µM (active); in assay [9], 2.24 µM (active); in assay [6] it was 3.16 µM (active).
`Cc1ccc2nc(N)[nH]c(=O)c2c1Sc1ccncc1`: the Potency was 12.6 µM (active) in [1]; 3.98 µM (active) in assay [4]; 14.1 µM (active) in assay [9]; 12.6 µM (active) in [10]; 7.08 µM (active) in assay [8]. Also, in [3], the Potency entry is “inactive”.
With `CCN(CC)CCNC(C(=O)OCCC(C)C)c1ccccc1` (stereo not drawn), the Potency entry in [1], in assay [5] and in [2] was “inactive” each time. Besides, in assay [9], the Potency is 8.91 µM (active).
For the compound `CNCCCC1c2ccccc2C=Cc2ccccc21`, the Potency entry in assay [1], in assay [4], in assay [5], in assay [7], in assay [2] and in [8] was “inactive” in each case.
For the compound `CCCCN(CCCC)CC(O)c1cc(Cl)cc2c1-c1ccc(Cl)cc1/C2=C/c1ccc(Cl)cc1` (stereo not drawn), the Potency was 0.0045 µM (active) in assay [4]; 0.0126 µM (active) in assay [9]; 0.005 µM (active) in assay [10]; 0.0056 µM (active) in [5]; 0.0112 µM (active) in assay [6]; 0.0112 µM (active) in [2]. In addition, the Potency in assay [8] is 0.0126 µM (active).
For `[Cl][In]([Cl])[Cl]`, the Potency in assay [9] was 10 µM (active).
In the case of `CCOc1nc2cccc(C(=O)O)c2n1Cc1ccc(-c2ccccc2-c2nn[nH]n2)cc1`, the Potency entry in assay [1], in assay [9], in [5], in assay [6], in assay [7] and in assay [8] was “inactive” in each case. Also, the Potency in [2] was 11.2 µM (active).
Turning to `CC(=O)c1ccc2c(c1)N(CCCN(C)C)c1ccccc1S2`, the Potency result in assay [4], in [10], in assay [5], in assay [6], in [3] and in [7] was “inactive” throughout. Moreover, the Potency entry in [2] and in [8] was “inactive” throughout.
With `NCCNCCNCCN`, the Potency entry in [1], in assay [4], in [9], in assay [5], in assay [6] and in [3] was “inactive” each time. The Potency result in assay [7], in [2] and in assay [8] was “inactive” each time.
`COc1ccc2[nH]c(S(=O)Cc3ncc(C)c(OC)c3C)nc2n1` (stereo not drawn): the Potency in assay [4] is 6.31 µM (active); in [9] it was 7.94 µM (active); in assay [10] it was 8.91 µM (active); in assay [5], 4.47 µM (active); in assay [7] it was 7.94 µM (active); in assay [2], 8.91 µM (active). Further, the Potency in assay [8] is 8.91 µM (active).

The values are drawn from PubChem BioAssay (NCATS).
